# VACV Venus inh = qHTS for Stage-Specific Inhibitors of Vaccinia Orthopoxvirus: Venus Reporter Primary qHTS; Vaccinia virus Venus reporter expression, fluorescence; Potency, µM (titrated, usually from 36.5 µM), for inactives: at the highest dose activity change, negative = inhibition, most hits filed as inhibitors; 330,000 tested, 0.46% active; calls by dose curve; tested in A549 cells; note: potency is the fitted concentration of half-maximal effect; nearly all actives have a fitted effect of over 30% in size
# FMDV antiviral = High Throughput Screening for Foot and Mouth Disease Virus Antivirals. Potency, µM (top dose mostly 57.9 µM), for inactives: at the top dose activity change, negative = inhibition, hits mostly inhibitors. FMDV antiviral cell-based qHTS. AID 1159524, 2015. 410,000 tested, 1.2% active; calls by dose curve; tested in HEK293T cells; note: read-out not given here; potency is the fitted concentration of half-maximal effect; nearly all actives have a fitted effect of over 45% in size
# Vaccinia mCherry = qHTS for Stage-Specific Inhibitors of Vaccinia Orthopoxvirus: mCherry Reporter Primary qHTS. Vaccinia virus mCherry reporter infection, fluorescence. Potency, µM (doses to about 36.5 µM), for inactives: at the highest dose activity change, negative = inhibition, usual class: inhibitors. AID 720579, 2013. 310,000 tested, 0.63% active; calls by dose curve; tested in A549 cells; note: potency is the fitted concentration of half-maximal effect; nearly all actives have a fitted effect of over 35% in size
# HCMV antiviral = qHTS Assay for inhibitors of the human cytomegalovirus (HCMV); activity change, negative = inhibition, % at 57.5 µM; 410,000 tested, 4.5% active; HFF cells, HCMV-luciferase reporter, 72 h; active compounds read low; AID 1259415, 2018; in the data active = activity change below about -60%; inconclusive = no clear call, values can overlap the other calls; inactive = above about -39%
#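 Luciferase read-out from HCMV-luciferase-infected HFFs (MOI 1 PFU/cell) 72 h post infection at 37C; compounds added after 16 h cell attachment; activity normalized between buffer-only basal and Salinomycin (10uM) inhibitor controls.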
# HCV inh = qHTS Assay for Inhibitors of Hepatitis C Virus (HCV) | AID 651820, 2012 | Potency, µM (doses to about 41.8 µM), inactives show at the top dose activity change, negative = inhibition, hits mostly inhibitors | Huh7.5.1 HCVcc-Cre infection, luciferase reporter, 44 h | 340,000 tested, 3.4% active; active = well fitted inhibition curve with a large enough effect; inconclusive = small, poorly fitted or top-dose-only effect, or another doubt; inactive = no such curve, though single readings can be large or run the other way; note: potency is the fitted concentration of half-maximal effect
#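 Luciferase read-out (15 sec integration) after a 15 min room-temperature substrate step quantifies HCVcc-Cre infection. Cells, 1,000 per well, had compound added 4 h post-plating, then virus at ~0.5 moi, and were cultured 44 h.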
# * hit, by the source's call; i = inactive; ? = inconclusive; · = no result given; [ ] = remark or other dose. Only some compounds are listed: those with a hit (about 7.3% of all), similar ones and a draw of the others. % is set by controls: 0 for no effect and ±100 for the full control effect.
SMILES,VACV Venus inh,FMDV antiviral,Vaccinia mCherry,HCMV antiviral,HCV inh
CCN(C(=O)CCS(=O)(=O)c1cc2c(cc1C)NC(=O)CO2)c1cccc(C)c1,5%,-7%,6%,-103*,·
COc1cc(CNCCCSc2nnnn2C)cc(Br)c1OC,-7%,-21%,-13%,-13,·
CCOc1cccc(C=NNc2nc(=O)cc(C(=O)OC)s2)c1O,·,·,·,-27,·
CCCCc1ccc(NC(=O)Cn2cnc3c2c(=O)n(C)c(=O)n3C)cc1,-3%,1%,-12%,-2,·
Cc1c(-c2ccc(Cl)cc2)c(=O)oc2c(CN3CCOCC3)c(O)ccc12,-11%[7.34 µM],-26%,-4%[7.34 µM],?,·
Cc1ccc(-n2c(SCC(=O)NCc3ccco3)nc3sc4c(c3c2=O)CC(C)(C)SC4)cc1,-15%,10%,-3%,-11,-2%
Cc1ccc(Cl)cc1NC(=O)CSc1nc(C)c(C)c(C)c1C#N,-11%,-26%,-11%,-85*,·
COc1ccc(C2=CC(c3c(C)nn(-c4ccccc4)c3Cl)n3nnnc3N2)cc1OC (centres undefined),?,18µM*,·,?,11µM*
O=C(Nc1ccc(Cl)c(C(F)(F)F)c1)C1Cc2c(-c3ccc4c(c3)OCO4)ccnc2O1 (centres undefined),-2%,?,?,?,·
COCc1ccc(CN2CCOc3c(cc(-c4cc(C)c5cccc(OC)c5n4)cc3OC)C2)o1,4%,-11%,-19%,·,·
CC[n+]1ccccc1/C=C/c1ccc(N(C)C)cc1,·,?,·,-86*,4.5µM*
CCOc1ccccc1NC(=O)c1ccc2ccccc2c1,-3%,16%,-11%,148,10µM*
COc1ccc(C(c2nnnn2C2CCCC2)N2CCc3ccccc3C2)cc1OC (centres undefined),-18%,-5%,·,?,-11%
Cc1c(C(=O)OC(C)C)sc(NC(=O)C2c3ccccc3Oc3ccccc32)c1C(=O)OC(C)C,-21%,5%,-30%,-3,·
CC(C)C[C@H]1CN(CCCC[C@@H]2CNC(=O)C(=O)N2CCc2ccccc2)C(=O)C(=O)N1CCc1ccccc1,7%,13%,5%,-15,·
COc1ccc(-n2c(N)cc(=O)[nH]c2=O)cc1,-12%[7.34 µM],-5%,-3%[7.34 µM],·,5%
Cc1noc2ncnc(N3CCN(c4ccc(F)cc4)CC3)c12,·,?,·,-68*,-23%
Cc1nc2c(OCc3ccc(C#N)cc3)cccn2c1N(C)Cc1cccs1,-13%,28µM*,i,-12,·
O=C(Cn1c(=O)n(Cc2nc(-c3ccccc3)no2)c(=O)c2cc3c(cc21)OCO3)Nc1cccc(C(F)(F)F)c1,3%,0%,-3%,-3,·
O=C1c2[nH]nc(-c3ccccc3O)c2C(c2cccc(Cl)c2)N1Cc1ccco1 (centres undefined),·,?,·,14,13µM*
CC(C)(C)NC(=O)CSc1nc2ccc(Nc3nc(N4CCOCC4)nc(N4CCOCC4)n3)cc2s1,·,?,·,-66*,-24%
COc1ccc(C(=O)NCCn2cc(SCC(=O)NCCc3ccc(OC)c(OC)c3)c3ccccc32)cc1,-16%,-24%,-12%,-17,·
C1=CC2=NC34CCCCC3CC3=C(CCCC3)N4C2=CC1=NC1CCCCC1 (centres undefined),·,28µM*,·,·,?
Cc1nc(C(=O)NCCO)cc2c1[nH]c1ccccc12,·,14%,·,17,11µM*
O=C(Nc1ccc2c(c1)nc1n2CCN(Cc2ccccc2)C1)c1cccs1,·,12%,·,-23,?
SMILES,VACV Venus inh,FMDV antiviral,Vaccinia mCherry,HCMV antiviral,HCV inh
CC1CCCCN1C(=O)CSc1nc2ccccc2nc1Cc1ccccc1 (centres undefined),-19%,-20%,-4%,-72*,·
O=C(CSc1nnc2ccccn12)Nc1nsc(-c2ccccc2)n1,0%,20%,-6%,-27,-4%
COCC(C)n1c(SCC(=O)c2cc(C)n(C)c2C)nc2ccccc2c1=O (centres undefined),-19%,?,-25%,-7,?
CN(C)c1nc(OCCNC(=O)Nc2ccccc2)nc(N2CCCCC2)n1,-5%,-11%,-7%,-28,11µM*
Cc1sc2ncnc(Sc3nnnn3-c3ccc(Cl)cc3)c2c1C,·,?,·,53,15%
COc1ccccc1C(CCNCc1ccccc1)c1ccc(OC(C)C)cc1 (centres undefined),·,?,·,-102*,?
CCN1CCN(c2sc(S(=O)(=O)CC)nc2S(=O)(=O)c2ccc(C)cc2)CC1,-21%,-2%,?,-72*,·
CN(C)c1ccc(C=C2C(=O)NC(=S)NC2=O)cc1[N+](=O)[O-],-4%,40µM*,i,21,3%
c1ccc(CCNc2ncnc3ccccc23)cc1,·,-42%,·,-89*,1.1µM*
O=[N+]([O-])c1cc([N+](=O)[O-])c(Oc2cccc3ccccc23)cc1NN1CCCCC1,-20%,-22%,-4%,-11,17%
Cc1cc(C(C)(C)C)cc(C)c1CCNC(=O)c1ccc[n+]([O-])c1,25%,-11%,10µM*,?,?
CC(=O)Oc1ccc(Cn2c(C)c(C(=O)NCCC#N)sc2=O)cc1,5%,20%,i,-19,·
CCn1c2ccccc2c2cc(/C=N/NC(=O)c3cc(O)cc(O)c3)ccc21,0%,?,-9%,-16,?
COc1ccc(CN2CCCC(C(=O)c3cccc(Cl)c3)C2)cc1 (centres undefined),·,-19%,·,-14,-5%
COc1ccc(NC(=O)Nc2ccccc2OC)cc1,-6%,·,0%,60,-12%
CCOP(=O)(OCC)c1nc(-c2ccc(C)cc2)oc1NCc1ccccc1,0%,-3%,-22%,-61*,-22%
COc1ccc(/C=C2/SC(=O)N(CCC(=O)Nc3ccccc3)C2=O)cc1OC,·,-27%,·,-64*,25%
CCc1ccc(C2c3c(-c4ccccc4O)n[nH]c3C(=O)N2Cc2ccncc2)cc1 (centres undefined),-28%,-20%,?,-20,·
Nc1nc(N)c2c(ccc3nccc32)[nH]1,?,20%,?,-96*,?
Cc1cc(NC(=O)c2ccco2)cc(-c2nc3cc(Cl)ccc3o2)c1O,?,0%,?,-61*,·
CCCCOCC1CN(CCCC)S(=O)(=O)c2c(Oc3ccc(SC)c(C)c3)cccc2O1 (centres undefined),·,·,·,-8,·
COc1ccc(Cl)cc1-c1noc([C@@H]2O[C@H](CO)[C@H](O)[C@H](O)[C@H]2O)n1,-4%,-25%,21%,-73*,·
O=C(/C=C/Nc1ccccc1Br)c1ccccn1,-14%,2.2µM*,-13%[1.46 µM],-85*,-9%
CCc1cccc(-n2c(=O)c3cccnc3n2CC(=O)Nc2ccc(OC)c(Cl)c2)c1,-10%[7.34 µM],-27%,-12%[7.34 µM],-31,·
NC(=S)N=Nc1c(O)[nH]c2ccccc12,?,-9%,13µM*,-14,19%
CCCCOc1nnc(-c2ccc(OCC)cc2)c2ccccc12,-25%,?,-24%,0,·

# Bioassay records as filed in PubChem.
